Results: PubChem BioAssay (NCI)
Compounds without any hit were thinned out: in the full panel of roughly 83,000, 20% have a hit.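 Percent growth is the endpoint: 0 to 100 indicates growth inhibition (40 means 60% inhibition), 0 means no net growth, and negative values indicate cell death.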 Activity calls are given as the source filed them. Rule for the calls: active = growth percent below 10; inactive = the rest.

system: T-47D breast; experiment: NCI-60 one-dose screen, 48 h (100 = growth as untreated, 0 = no growth, -100 = all killed); settings: 10 µM unless noted

Structure (SMILES) | growth
CC(=O)Nc1c(Cl)cc2c(c1Cl)Cc1ccccc1-2 | 89.5% (inactive)
Clc1ccc(C2c3ccccc3-c3nccn32)c(Cl)c1 (stereo not given) | 56.2% (inactive)
Cc1ccccc1NC(=O)N/C(N)=N/c1nc2ccccc2s1 | 61.1% (inactive)
O=[N+]([O-])c1cc([N+](=O)[O-])c(N2CCCC2)cc1NN=C(c1ccc(O)cc1)c1ccc(O)cc1 | -7.05% (active)
CCCCc1ccc(C(N)=O)nc1 | 101% (inactive)
O=C(c1ccc(N2CCOCC2)cc1[N+](=O)[O-])N1CCOCC1 | 102% (inactive)
Cc1cc(C)c(C(=O)c2cccs2)c(C)c1 | 102% (inactive)
CC(C)N(Cc1ccccc1)c1c(Cl)ssc1=O | 98.9% (inactive)
c1ccc(-c2oc(-c3ccccc3)c3ccccc23)cc1 | 101% (inactive)
N#Cc1c(-c2ccccc2)cc(-c2ccccc2)n(CC(=O)O)c1=O | 45.3% (inactive)
Oc1c(N=Nc2nn[nH]n2)ccc2ccccc12 | 97.7% (inactive)
CCOC(=O)C(C(=O)OCC)C1CCCCC1 | 100% (inactive)
CNCCCn1c2c(c3ccc(F)cc3c1=O)C(=O)c1cc(OC)cnc1-2 | -2.54% (active)
O=C1NC(=O)/C(=C/c2ccc(Cl)cc2Cl)N1 | 90.9% (inactive)
Nc1c(C(=O)Nc2cccc(Cl)c2)sc2nc3c(cc12)C(O)CCC3 (stereo not given) | 52.3% (inactive)
CCN(CC)CCCCCCCNc1c2ccc(Cl)cc2nc2ccc(OC)cc12 | -42.3% (active)
Cn1c(N2N=C(c3ccc(Cl)cc3)CC2c2ccccc2)nc(-c2ccccc2)c(C#N)c1=O (stereo not given) | 64.4% (inactive)
C[C@H]1C(=O)N2c3ccccc3[C@@]3(O)C[C@@H](n4cnc5ccccc5c4=O)C(=O)N1[C@@H]23 | 99.1% (inactive)
O=C1/C(=C\c2coc3ccccc3c2=O)c2ccccc2N1c1c(Cl)cccc1Cl | 30% (inactive)
Oc1c(Cl)cc(Cl)c(Cl)c1Cc1c(O)c(Cl)cc(Cl)c1Cl | 33.8% (inactive)

Structure (SMILES) | growth
COc1ccc(C2=NN(C(N)=S)C(c3ccc4c(c3)OCO4)C2)cc1 (stereo not given) | 36.7% (inactive)
CC[C@H]1CN2CCc3cc(OC)c(OC)cc3C2C[C@@H]1CC1NCCc2cc(OC)c(OC)cc21 (stereo not given in full) | -15.1% (active)
COc1cccc(C2=NN(C(C)=O)C(c3cc(OC)c(OC)c(OC)c3)C2)c1 (stereo not given) | 35.2% (inactive)
CC(=O)O[C@H]1CC[C@@]2(C)C(=CC[C@@H]3[C@@H]2CC[C@]2(C)C(c4cccnc4)=CC[C@@H]32)C1 | 47.2% (inactive)
Cc1cc2c(cc1C)[n+](Cc1ccc3ccccc3c1)cn2Cc1ccc2ccccc2c1 | -56.4% (active)
N/C(=N\C(N)=N\c1nc2ccccc2s1)c1ccnc(Cl)c1 | 60.8% (inactive)
CC(=O)OC1Oc2cc(C)c(C)cc2-c2oc(=O)c(-c3ccccc3)cc21 (stereo not given) | 43.8% (inactive)
O=C(N/N=C/c1cccc(O)c1O)c1ccccc1 | 15.5% (inactive)
CN[C@@H]1C(OC2[C@H](O[C@H]3[C@H](O)[C@@H](O)[C@H](N=C(N)N)[C@@H](O)[C@@H]3N=C(N)N)OC(C)[C@]2(O)CO)OC(CO)C(O)C1O (stereo not given in full) | 111% (inactive)
CN(C)c1ccc(-c2nc3ncc(Br)cc3o2)cc1 | 75.7% (inactive)
O=C(C(=O)N1CCOCC1)c1cn(CCCn2cc(C(=O)C(=O)N3CCOCC3)c3ccccc32)c2ccccc12 | 94.7% (inactive)
C[N+]1(C)C2CC[C@@H]1CC(OC(=O)C(O)c1ccccc1)C2 (stereo not given in full) | 109% (inactive)
Cn1ccnc1C(=O)/C=C/c1ccc(C(=O)Nc2nc3ccccc3[nH]2)cc1 | 49.6% (inactive)
COc1ccc(/C=C2\CCc3ccccc3C2=O)cc1 | 92.5% (inactive)
CCSc1nc(Nc2ccc(S(=O)(=O)Nc3ccon3)cc2)c(C#N)c(-c2cccc(Br)c2)n1 | 81% (inactive)
COc1ccc(C2CC(c3ccc4c(c3)OCO4)=NN2C=O)cc1 (stereo not given) | 99.2% (inactive)
CSc1nc2nc3c(c(-c4ccc(C)cc4)c2c(=O)[nH]1)CN(C)C/C3=C\c1ccc(C)cc1 | 103% (inactive)
O=c1oc2c(cc1-c1ccc([N+](=O)[O-])cc1)C(O)Oc1ccccc1-2 (stereo not given) | 75.3% (inactive)
COc1ccccc1-n1c(-c2ccc(O)cc2C)cn2c3c(=O)[nH]c(=O)n(C)c3nc12 | 77.3% (inactive)
CCOc1cc(/C=C/C(=O)CC(=O)/C=C/c2ccc(OC(=O)CNCCN(CC)CC)c(OCC)c2)ccc1OC(=O)CNCCN(CC)CC | 36.9% (inactive)

system: BT-549 breast; experiment: as above; settings: 10 µM unless noted

Structure (SMILES) | growth
CC(=O)Nc1c(Cl)cc2c(c1Cl)Cc1ccccc1-2 | 98.8% (inactive)
Clc1ccc(C2c3ccccc3-c3nccn32)c(Cl)c1 (stereo not given) | 83.8% (inactive)
Cc1ccccc1NC(=O)N/C(N)=N/c1nc2ccccc2s1 | -2.9% (active)
O=[N+]([O-])c1cc([N+](=O)[O-])c(N2CCCC2)cc1NN=C(c1ccc(O)cc1)c1ccc(O)cc1 | 86.6% (inactive)
CCCCc1ccc(C(N)=O)nc1 | 97.8% (inactive)
O=C(c1ccc(N2CCOCC2)cc1[N+](=O)[O-])N1CCOCC1 | 104% (inactive)
Cc1cc(C)c(C(=O)c2cccs2)c(C)c1 | 109% (inactive)
CC(C)N(Cc1ccccc1)c1c(Cl)ssc1=O | 90.9% (inactive)
c1ccc(-c2oc(-c3ccccc3)c3ccccc23)cc1 | 96.5% (inactive)
N#Cc1c(-c2ccccc2)cc(-c2ccccc2)n(CC(=O)O)c1=O | 25.8% (inactive)
Oc1c(N=Nc2nn[nH]n2)ccc2ccccc12 | 83.2% (inactive)
CCOC(=O)C(C(=O)OCC)C1CCCCC1 | 104% (inactive)
CNCCCn1c2c(c3ccc(F)cc3c1=O)C(=O)c1cc(OC)cnc1-2 | -6.14% (active)
O=C1NC(=O)/C(=C/c2ccc(Cl)cc2Cl)N1 | 104% (inactive)
Nc1c(C(=O)Nc2cccc(Cl)c2)sc2nc3c(cc12)C(O)CCC3 (stereo not given) | 56% (inactive)
CCN(CC)CCCCCCCNc1c2ccc(Cl)cc2nc2ccc(OC)cc12 | -20.9% (active)
Cn1c(N2N=C(c3ccc(Cl)cc3)CC2c2ccccc2)nc(-c2ccccc2)c(C#N)c1=O (stereo not given) | 88.1% (inactive)
C[C@H]1C(=O)N2c3ccccc3[C@@]3(O)C[C@@H](n4cnc5ccccc5c4=O)C(=O)N1[C@@H]23 | 103% (inactive)
O=C1/C(=C\c2coc3ccccc3c2=O)c2ccccc2N1c1c(Cl)cccc1Cl | 41.1% (inactive)
Oc1c(Cl)cc(Cl)c(Cl)c1Cc1c(O)c(Cl)cc(Cl)c1Cl | 17.2% (inactive)

Structure (SMILES) | growth
COc1ccc(C2=NN(C(N)=S)C(c3ccc4c(c3)OCO4)C2)cc1 (stereo not given) | -2.03% (active)
CC[C@H]1CN2CCc3cc(OC)c(OC)cc3C2C[C@@H]1CC1NCCc2cc(OC)c(OC)cc21 (stereo not given in full) | -11% (active)
COc1cccc(C2=NN(C(C)=O)C(c3cc(OC)c(OC)c(OC)c3)C2)c1 (stereo not given) | 7.16% (active)
CC(=O)O[C@H]1CC[C@@]2(C)C(=CC[C@@H]3[C@@H]2CC[C@]2(C)C(c4cccnc4)=CC[C@@H]32)C1 | 63.4% (inactive)
Cc1cc2c(cc1C)[n+](Cc1ccc3ccccc3c1)cn2Cc1ccc2ccccc2c1 | -86.9% (active)
N/C(=N\C(N)=N\c1nc2ccccc2s1)c1ccnc(Cl)c1 | 38% (inactive)
CC(=O)OC1Oc2cc(C)c(C)cc2-c2oc(=O)c(-c3ccccc3)cc21 (stereo not given) | 24.9% (inactive)
O=C(N/N=C/c1cccc(O)c1O)c1ccccc1 | 31.3% (inactive)
CN[C@@H]1C(OC2[C@H](O[C@H]3[C@H](O)[C@@H](O)[C@H](N=C(N)N)[C@@H](O)[C@@H]3N=C(N)N)OC(C)[C@]2(O)CO)OC(CO)C(O)C1O (stereo not given in full) | 112% (inactive)
CN(C)c1ccc(-c2nc3ncc(Br)cc3o2)cc1 | 78.3% (inactive)
O=C(C(=O)N1CCOCC1)c1cn(CCCn2cc(C(=O)C(=O)N3CCOCC3)c3ccccc32)c2ccccc12 | 104% (inactive)
C[N+]1(C)C2CC[C@@H]1CC(OC(=O)C(O)c1ccccc1)C2 (stereo not given in full) | 99.6% (inactive)
Cn1ccnc1C(=O)/C=C/c1ccc(C(=O)Nc2nc3ccccc3[nH]2)cc1 | 5.05% (active)
COc1ccc(/C=C2\CCc3ccccc3C2=O)cc1 | 97.9% (inactive)
CCSc1nc(Nc2ccc(S(=O)(=O)Nc3ccon3)cc2)c(C#N)c(-c2cccc(Br)c2)n1 | 90.2% (inactive)
COc1ccc(C2CC(c3ccc4c(c3)OCO4)=NN2C=O)cc1 (stereo not given) | 89.1% (inactive)
CSc1nc2nc3c(c(-c4ccc(C)cc4)c2c(=O)[nH]1)CN(C)C/C3=C\c1ccc(C)cc1 | 114% (inactive)
O=c1oc2c(cc1-c1ccc([N+](=O)[O-])cc1)C(O)Oc1ccccc1-2 (stereo not given) | 97.1% (inactive)
COc1ccccc1-n1c(-c2ccc(O)cc2C)cn2c3c(=O)[nH]c(=O)n(C)c3nc12 | 135% (inactive)
CCOc1cc(/C=C/C(=O)CC(=O)/C=C/c2ccc(OC(=O)CNCCN(CC)CC)c(OCC)c2)ccc1OC(=O)CNCCN(CC)CC | -77.2% (active)
